Test results taken from the supplement of paper PMC8975748.
Structures can show the parent of a compound that is named as a salt. ± gives the standard deviation of the averaged measurements.

What was measured:
[1] = system: Saccharomyces cerevisiae BY4741 SeMeCo community; test: mean cell size (pixel area) (pixels); higher = larger cells; conditions: 10 µM; 24 h; SM minimal medium
In short: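 Plates of 384 wells were acoustically predosed with drug at a final 10 µM in SM medium, and 70 µl of a Saccharomyces cerevisiae BY4741 preculture diluted from OD600 = 1.0 to OD600 = 0.3 was added for 24 h. The yeast formed a four-plasmid fluorescent community in which each plasmid complements one auxotrophy and carries a fluorescent marker. Fixed cells were imaged by automated confocal microscopy and analysed in Harmony for mean cell pixel area per well. Values are means of 3 replicates. Same SeMeCo high-content imaging drug screen: Selleck FDA-approved drugs at 10 µM, 24 h in SM medium, 384-well plates, 3 replicates.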

[2] = system: Saccharomyces cerevisiae BY4741 SeMeCo community; test: z-score of prototroph abundance vs DMSO median; higher = larger share of this subpopulation than in DMSO controls; conditions: 10 µM; 24 h; SM minimal medium; subpopulation (auxotrophy): Prototroph
In short: (§1)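 Four plasmids, each restoring a single auxotrophy and encoding a distinct fluorescent protein, were carried by a Saccharomyces cerevisiae BY4741 community. After overnight growth to OD600 1.0 and dilution to 0.3, 70 µl per well was grown for 24 h in minimal SM medium on 384-well plates acoustically predosed with library drugs at 10 µM final. Following paraformaldehyde fixation, automated confocal microscopy was used, with single-auxotroph fluorescent strains defining thresholds and autofluorescence correction. Subpopulation abundance was then scored as a z-score against the vehicle-well median.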

[3] = system: Saccharomyces cerevisiae BY4741 SeMeCo community; test: z-score of subpopulation abundance vs DMSO median, subpopulation auxotrophic for L; higher = larger share of this subpopulation than in DMSO controls; conditions: 10 µM; 24 h; SM minimal medium; subpopulation (auxotrophy): L
In short: as §1

[4] = system: Saccharomyces cerevisiae BY4741 SeMeCo community; test: z-score of subpopulation abundance vs DMSO median, subpopulation auxotrophic for U; higher = larger share of this subpopulation than in DMSO controls; conditions: 10 µM; 24 h; SM minimal medium; subpopulation (auxotrophy): U
In short: as §1

[5] = system: Saccharomyces cerevisiae BY4741 SeMeCo community; test: z-score of subpopulation abundance vs DMSO median, subpopulation auxotrophic for H; higher = larger share of this subpopulation than in DMSO controls; conditions: 10 µM; 24 h; SM minimal medium; subpopulation (auxotrophy): H
In short: as §1

[6] = system: Saccharomyces cerevisiae BY4741 SeMeCo community; test: z-score of subpopulation abundance vs DMSO median, subpopulation auxotrophic for LU; higher = larger share of this subpopulation than in DMSO controls; conditions: 10 µM; 24 h; SM minimal medium; subpopulation (auxotrophy): LU
In short: as §1

[7] = system: Saccharomyces cerevisiae BY4741 SeMeCo community; test: z-score of subpopulation abundance vs DMSO median, subpopulation auxotrophic for LM; higher = larger share of this subpopulation than in DMSO controls; conditions: 10 µM; 24 h; SM minimal medium; subpopulation (auxotrophy): LM
In short: as §1

[8] = system: Saccharomyces cerevisiae BY4741 SeMeCo community; test: z-score of subpopulation abundance vs DMSO median, subpopulation auxotrophic for HU; higher = larger share of this subpopulation than in DMSO controls; conditions: 10 µM; 24 h; SM minimal medium; subpopulation (auxotrophy): HU
In short: as §1

[9] = system: Saccharomyces cerevisiae BY4741 SeMeCo community; test: z-score of subpopulation abundance vs DMSO median, subpopulation auxotrophic for UM; higher = larger share of this subpopulation than in DMSO controls; conditions: 10 µM; 24 h; SM minimal medium; subpopulation (auxotrophy): UM
In short: as §1

[10] = system: Saccharomyces cerevisiae BY4741 SeMeCo community; test: z-score of subpopulation abundance vs DMSO median, subpopulation auxotrophic for HL; higher = larger share of this subpopulation than in DMSO controls; conditions: 10 µM; 24 h; SM minimal medium; subpopulation (auxotrophy): HL
In short: as §1

[11] = system: Saccharomyces cerevisiae BY4741 SeMeCo community; test: z-score of subpopulation abundance vs DMSO median, subpopulation auxotrophic for HLU; higher = larger share of this subpopulation than in DMSO controls; conditions: 10 µM; 24 h; SM minimal medium; subpopulation (auxotrophy): HLU
In short: as §1

[12] = system: Saccharomyces cerevisiae BY4741 SeMeCo community; test: z-score of subpopulation abundance vs DMSO median, subpopulation auxotrophic for HLM; higher = larger share of this subpopulation than in DMSO controls; conditions: 10 µM; 24 h; SM minimal medium; subpopulation (auxotrophy): HLM
In short: as §1

[13] = system: Saccharomyces cerevisiae BY4741 SeMeCo community; test: z-score of subpopulation abundance vs DMSO median, subpopulation auxotrophic for HUM; higher = larger share of this subpopulation than in DMSO controls; conditions: 10 µM; 24 h; SM minimal medium; subpopulation (auxotrophy): HUM
In short: as §1

[14] = system: Saccharomyces cerevisiae BY4741 SeMeCo community; test: z-score of subpopulation abundance vs DMSO median, subpopulation auxotrophic for LUM; higher = larger share of this subpopulation than in DMSO controls; conditions: 10 µM; 24 h; SM minimal medium; subpopulation (auxotrophy): LUM
In short: as §1

[15] = system: Saccharomyces cerevisiae BY4741 SeMeCo community; test: z-score of subpopulation abundance vs DMSO median, subpopulation auxotrophic for HLUM; higher = larger share of this subpopulation than in DMSO controls; conditions: 10 µM; 24 h; SM minimal medium; subpopulation (auxotrophy): HLUM
In short: as §1

[16] = system: Saccharomyces cerevisiae BY4741 SeMeCo community; test: z-score of subpopulation abundance vs DMSO median, subpopulation auxotrophic for HM; higher = larger share of this subpopulation than in DMSO controls; conditions: 10 µM; 24 h; SM minimal medium; subpopulation (auxotrophy): HM
In short: as §1

Structure (SMILES)	mean cell size [1]	z-score of prototroph abundance [2]	z-score of subpopulation abundance [3]	z-score of subpopulation abundance [4]	z-score of subpopulation abundance [5]	z-score of subpopulation abundance [6]	z-score of subpopulation abundance [7]	z-score of subpopulation abundance [8]	z-score of subpopulation abundance [9]	z-score of subpopulation abundance [10]	z-score of subpopulation abundance [11]	z-score of subpopulation abundance [12]	z-score of subpopulation abundance [13]	z-score of subpopulation abundance [14]	z-score of subpopulation abundance [15]	z-score of subpopulation abundance [16]
CC1(C)S[C@@H]2[C@H](NC(=O)[C@H](NC(=O)N3CCNC3=O)c3ccccc3)C(=O)N2[C@H]1C(=O)O [Azlocillin sodium salt]	12.4 ± 0.27	0.68	1.83	-1.51	-0.59	-0.34	1.34	-1.18	-1.29	0.33	-0.4	-0.3	-1.31	0.86	0.63	–
CNS(=O)(=O)CCc1ccc2[nH]cc(C3CCN(C)CC3)c2c1 [Naratriptan HCl]	12.4 ± 0.17	0.15	-0.79	0.55	-0.46	0.2	0.06	0.27	–	-0.28	-0.03	-0.19	-0.27	–	–	-0.44
CC[C@H](C)C[C@H](C)CCCCCCCCC(=O)N[C@H]1C[C@@H](O)[C@@H](NCCN)NC(=O)[C@@H]2[C@@H](O)CCN2C(=O)[C@H]([C@H](O)CCN)NC(=O)[C@H]([C@H](O)[C@@H](O)c2ccc(O)cc2)NC(=O)[C@@H]2C[C@@H](O)CN2C(=O)[C@H]([C@@H](C)O)NC1=O [Caspofungin Acetate]	12.17 ± 0.068	-12.2	5.93	–	31.6	-0.13	–	8.05	–	51.3	13.9	45.5	10.8	5.81	127	-0.2
Cc1nc(=O)c2cc(CN(C)c3ccc(C(=O)N[C@@H](CCC(=O)O)C(=O)O)s3)ccc2[nH]1 [Raltitrexed]	13.1 ± 0.36	–	-0.42	-1.11	-0.94	-1.62	-0.75	-2.1	-2.8	-0.37	-0.94	-0.97	-1.9	–	-1.38	-0.66
CNCC[C@@H](Oc1ccccc1C)c1ccccc1 [Atomoxetine HCl]	12.4 ± 0.22	–	0.96	0.03	-0.84	0	–	-0.99	-0.26	–	0.11	-0.77	-1.01	–	1.1	–
CC(C(=O)O)c1ccc2c(c1)CC(=O)c1ccccc1S2 (stereo not drawn) [Zaltoprofen]	–	0.63	-0.47	0.2	0.04	-0.2	-0.57	-0.7	-1.01	-0.14	-0.03	0.64	-0.7	–	-0.59	0.46
CCOc1ccc(NC(C)=O)cc1 [Phenacetin]	12.6 ± 0.17	-0.61	-0.65	0.86	0.23	0.1	-1.19	0.77	0.96	-0.01	0.79	0.8	1.17	-0.17	0.17	0.08
OCCN1CCN(CCCN2c3ccccc3Sc3ccc(C(F)(F)F)cc32)CC1 [Fluphenazine dihydrochloride]	12.4 ± 0.097	-0.57	1.3	–	1.1	0.63	0.55	0.37	-1.12	1.51	1.24	1.11	-0.44	0.9	0.51	–
CN1CCN(CCCN2c3ccccc3Sc3ccc(C(F)(F)F)cc32)CC1 [Trifluoperazine 2HCl]	–	0.01	-0.42	0.38	-0.58	-0.4	-0.04	0.54	0.11	-0.59	-0.24	-0.79	0.42	0	-0.04	0.33
NCC[C@H](O)C(=O)N[C@@H]1C[C@H](N)[C@@H](O[C@H]2O[C@H](CN)[C@@H](O)[C@H](O)[C@H]2O)[C@H](O)[C@H]1O[C@H]1O[C@H](CO)[C@@H](O)[C@H](N)[C@H]1O [Amikacin hydrate]	12.16 ± 0.089	0.26	1.02	-0.78	-0.04	-0.95	0.15	-0.52	–	0.87	-0.03	0.82	-0.33	-0.58	–	-0.36
NCC[C@H](O)C(=O)N[C@@H]1C[C@H](N)[C@@H](O[C@H]2O[C@H](CN)[C@@H](O)[C@H](O)[C@H]2O)[C@H](O)[C@H]1O[C@H]1O[C@H](CO)[C@@H](O)[C@H](N)[C@H]1O [Amikacin disulfate]	11.9 ± 0.14	0.25	0.46	0.78	-0.3	0.07	-0.17	-0.01	0.57	-0.25	0.12	-0.68	-0.51	-0.03	0.42	-1.21
C=CC[C@@H]1/C=C(\C)C[C@H](C)C[C@H](OC)[C@H]2O[C@@](O)(C(=O)C(=O)N3CCCC[C@H]3C(=O)O[C@H](/C(C)=C/[C@@H]3CC[C@@H](O)[C@H](OC)C3)[C@H](C)[C@@H](O)CC1=O)[C@H](C)C[C@@H]2OC [Tacrolimus (FK506)]	12.02 ± 0.1	-1.63	0.71	-0.41	1.87	-1.01	–	1.08	–	1.89	1.27	1.8	1.84	–	2.77	1.61
OC(CCN1CCCCC1)(c1ccccc1)C1CCCCC1 (stereo not drawn) [Trihexyphenidyl hydrochloride]	12.5 ± 0.24	-0.03	0.5	0.45	-0.13	1.04	-0.29	-0.18	0.41	-0.03	-0.09	0.68	-0.31	0.73	-0.13	-0.75
CCCCCc1ccc(C)cc1O [Amylmetacresol]	12.4 ± 0.14	-0.1	0.4	0.39	-0.64	0.24	-0.71	-0.1	–	–	0.35	0.52	-0.2	0.11	0.41	-0.5
